Reference: PubChem BioAssay (EPA / NIEHS)
Records with an inconclusive call do not appear. Activity calls are given as the source filed them. How the source made its calls, unless noted: active means hit-call score of the fitted dose curve at least 0.9, where 1 is the maximum; inactive means score below 0.9.

Key:
[1] = read-out: Monokine induced gamma interferon (MIG), CXCL9 (gene 4283); assay: BSK_SAg_MIG: BioMAP Diversity Plus: SAg Assay for Monokine induced gamma interferon (MIG) Biomarker Activity (AID 2283092); details: primary human HUVEC with PBMC; actives raise or lower the signal
Method in brief: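 Endothelial cells and PBMC were co-cultured, exposed to test chemicals, and sampled 24 h later. MIG was measured by ELISA, and responses were fitted in both directions relative to DMSO.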

[2] = BSK_SAg_PBMCCytotoxicity: PBMC Cytotoxicity Assessment in the BioMAP Diversity Plus: SAg Assay (AID 2283093); details: primary human HUVEC with PBMC;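 further: PBMC viability measured as Alamar Blue reduction fluorescence at 546/580 nm; fitted both ways against DMSO so a hit may be loss or gain of signal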;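 on AC50: PBMC superantigen activated with SEB plus TSST-1 one hour after compound addition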
Method in brief: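 HUVEC/PBMC co-culture; PBMC exposed to chemical 1 h before SEB and TSST-1 activation (20 ng/mL each), incubated 90 h, then Alamar Blue 6 h, fluorescence 546/580 nm. Bidirectional fit versus DMSO baseline.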

[3] = read-out: Interleukin-8 (IL8), CXCL8 (gene 3576); assay: BSK_SAg_IL8: BioMAP Diversity Plus: SAg Assay for Interleukin-8 (IL8) Biomarker Activity (AID 2283094); details: primary human HUVEC with PBMC; actives raise or lower the signal
Method in brief: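 Human umbilical vein endothelial cells co-cultured with PBMC, stimulated with superantigen; IL-8 measured by ELISA 24 h after chemical dosing. Bidirectional fitting versus DMSO; SRB staining in parallel cultures tracks cytotoxicity.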

[4] = BSK_SAg_Proliferation: Cell Proliferation Assessment in the BioMAP Diversity Plus: SAg Assay (AID 2283095); details: primary human HUVEC with PBMC
Method in brief: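 Human umbilical vein endothelial cells co-cultured with PBMC; sulforhodamine B total-protein staining (0.1% SRB after 10% TCA fixation, absorbance 560 nm) at 96 h in sub-confluent culture. Fitted bidirectionally against DMSO.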

[5] = BSK_SAg_SRB: Viability Assessment in the BioMAP Diversity Plus: SAg Assay (AID 2283096); details: primary human HUVEC with PBMC;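 further: cells read one day after compound addition; hits may be either gain or loss of signal compared with DMSO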
Method in brief: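 Human umbilical vein endothelial cells co-cultured with PBMC, read 24 h after compound dosing. Total protein measured by sulforhodamine B staining (0.1% SRB after 10% TCA fixation, absorbance 560 nm); bidirectional fit versus DMSO baseline.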

[6] = target: human CYP2A6, CYP2A6 (gene 1548) (UniProt P11509); assay: NVS_ADME_hCYP2A6: NovaScreen (NVS) CYP450-related Enzyme Activity (ADME) Assay for human CYP2A6 (AID 2283099; active means hit-call score of the fitted dose curve at least 0.9, where 1 is the maximum)
human CYP2A6, CYP2A6 (gene 1548), sequence (P11509 whole entry, looked up): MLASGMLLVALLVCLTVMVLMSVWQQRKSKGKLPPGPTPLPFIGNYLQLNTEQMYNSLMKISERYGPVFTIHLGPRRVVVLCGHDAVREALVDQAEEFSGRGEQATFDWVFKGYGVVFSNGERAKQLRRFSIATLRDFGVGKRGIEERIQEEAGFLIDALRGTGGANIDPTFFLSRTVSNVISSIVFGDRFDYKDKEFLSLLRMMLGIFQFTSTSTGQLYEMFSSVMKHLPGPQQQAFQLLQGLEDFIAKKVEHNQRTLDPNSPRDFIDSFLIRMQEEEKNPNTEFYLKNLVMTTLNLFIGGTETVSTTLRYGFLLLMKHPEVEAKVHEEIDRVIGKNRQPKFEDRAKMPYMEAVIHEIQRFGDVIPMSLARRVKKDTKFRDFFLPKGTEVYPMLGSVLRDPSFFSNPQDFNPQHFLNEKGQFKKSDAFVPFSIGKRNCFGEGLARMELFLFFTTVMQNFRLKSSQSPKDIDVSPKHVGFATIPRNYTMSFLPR
Method in brief: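 Recombinant human CYP2A6 expressed in insect cells, cell-free; fluorogenic substrate turnover read by fluorescence intensity 0.5 h after dosing. Primary screen 10 uM in duplicate, then concentration-response up to 20 uM; acetonitrile as negative control.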

[7] = target: human CYP1A2, CYP1A2 (gene 1544) (UniProt P05177); assay: NVS_ADME_hCYP1A2: NovaScreen (NVS) CYP450-related Enzyme Activity (ADME) Assay for human CYP1A2 (AID 2283102; active means hit-call score of the fitted dose curve at least 0.9, where 1 is the maximum;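 on AC50: potency for inhibition since loss of fluorescence marks reduced CYP1A2 activity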)
human CYP1A2, CYP1A2 (gene 1544), sequence (P05177 whole entry, looked up): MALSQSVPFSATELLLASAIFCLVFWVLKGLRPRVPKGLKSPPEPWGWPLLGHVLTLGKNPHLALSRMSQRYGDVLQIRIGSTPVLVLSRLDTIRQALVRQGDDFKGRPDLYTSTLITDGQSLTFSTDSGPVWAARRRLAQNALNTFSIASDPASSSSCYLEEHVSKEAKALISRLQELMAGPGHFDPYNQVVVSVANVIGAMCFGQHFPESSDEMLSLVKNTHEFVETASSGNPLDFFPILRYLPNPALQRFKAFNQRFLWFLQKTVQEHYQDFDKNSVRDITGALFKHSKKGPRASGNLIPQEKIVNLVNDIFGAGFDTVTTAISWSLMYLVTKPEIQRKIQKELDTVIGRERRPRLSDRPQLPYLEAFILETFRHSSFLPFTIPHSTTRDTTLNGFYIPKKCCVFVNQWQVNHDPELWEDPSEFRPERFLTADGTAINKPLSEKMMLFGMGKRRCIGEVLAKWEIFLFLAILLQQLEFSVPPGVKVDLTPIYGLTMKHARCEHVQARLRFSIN
Method in brief: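 Recombinant human CYP1A2 from insect cells, cell-free, fluorogenic substrate; read 0.5 h after dosing with loss of fluorescence signal indicating inhibition. Primary screen in duplicate at 10 uM, acetonitrile as negative control.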

[8] = target: human CYP19A1, CYP19A1 (gene 1588) (UniProt P11511); assay: NVS_ADME_hCYP19A1: NovaScreen (NVS) CYP450-related Enzyme Activity (ADME) Assay for human CYP19A1 (AID 2283098; active means hit-call score of the fitted dose curve at least 0.9, where 1 is the maximum)
human CYP19A1, CYP19A1 (gene 1588), sequence (P11511 whole entry, looked up): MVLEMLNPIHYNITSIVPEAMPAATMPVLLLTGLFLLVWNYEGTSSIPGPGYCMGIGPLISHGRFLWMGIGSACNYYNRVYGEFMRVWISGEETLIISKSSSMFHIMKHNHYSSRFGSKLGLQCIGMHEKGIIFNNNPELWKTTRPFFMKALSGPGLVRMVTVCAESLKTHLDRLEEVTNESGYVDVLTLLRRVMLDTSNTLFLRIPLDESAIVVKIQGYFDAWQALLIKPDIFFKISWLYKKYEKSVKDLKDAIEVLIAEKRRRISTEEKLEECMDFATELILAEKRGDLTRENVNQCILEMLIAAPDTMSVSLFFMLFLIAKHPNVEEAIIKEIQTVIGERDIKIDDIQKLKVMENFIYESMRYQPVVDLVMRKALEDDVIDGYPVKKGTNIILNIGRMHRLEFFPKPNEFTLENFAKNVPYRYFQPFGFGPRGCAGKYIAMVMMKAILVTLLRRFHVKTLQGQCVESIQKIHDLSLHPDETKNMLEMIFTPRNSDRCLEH
Method in brief: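 Recombinant enzyme in a cell-free format, read 0.5 h after dosing by fluorescence from a fluorogenic substrate. Loss of signal was fitted against acetonitrile as baseline. Primary screen in duplicate at 10 uM, actives then tested in concentration series.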

[9] = target: human CYP2B6, CYP2B6 (gene 1555) (UniProt P20813); assay: NVS_ADME_hCYP2B6: NovaScreen (NVS) CYP450-related Enzyme Activity (ADME) Assay for human CYP2B6 (AID 2283101; active means hit-call score of the fitted dose curve at least 0.9, where 1 is the maximum)
human CYP2B6, CYP2B6 (gene 1555), sequence (P20813 whole entry, looked up): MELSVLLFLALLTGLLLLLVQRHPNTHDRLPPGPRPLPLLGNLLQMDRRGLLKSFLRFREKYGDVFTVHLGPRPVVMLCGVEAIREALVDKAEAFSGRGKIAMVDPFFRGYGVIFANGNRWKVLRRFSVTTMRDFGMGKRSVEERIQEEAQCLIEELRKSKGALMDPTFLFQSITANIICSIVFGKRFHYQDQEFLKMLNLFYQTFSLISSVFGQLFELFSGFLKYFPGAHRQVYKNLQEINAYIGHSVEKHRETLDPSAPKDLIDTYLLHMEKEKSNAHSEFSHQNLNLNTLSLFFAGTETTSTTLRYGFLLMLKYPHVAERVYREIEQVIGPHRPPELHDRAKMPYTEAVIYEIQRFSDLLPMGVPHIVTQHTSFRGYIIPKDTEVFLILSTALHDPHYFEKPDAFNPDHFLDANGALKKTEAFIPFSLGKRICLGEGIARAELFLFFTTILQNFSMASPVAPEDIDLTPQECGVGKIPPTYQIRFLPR
Method in brief: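 Cell-free recombinant enzyme assay with a fluorogenic substrate; fluorescence intensity read 1 hour after dosing. Loss of signal relative to acetonitrile negative control indicates inhibition. Primary screen run in duplicate at 10 uM, actives then tested in concentration series.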

[10] = target: human CYP1A1, CYP1A1 (gene 1543) (UniProt P04798); assay: NVS_ADME_hCYP1A1: NovaScreen (NVS) CYP450-related Enzyme Activity (ADME) Assay for human CYP1A1 (AID 2283100; active means hit-call score of the fitted dose curve at least 0.9, where 1 is the maximum)
human CYP1A1, CYP1A1 (gene 1543), sequence (P04798 whole entry, looked up): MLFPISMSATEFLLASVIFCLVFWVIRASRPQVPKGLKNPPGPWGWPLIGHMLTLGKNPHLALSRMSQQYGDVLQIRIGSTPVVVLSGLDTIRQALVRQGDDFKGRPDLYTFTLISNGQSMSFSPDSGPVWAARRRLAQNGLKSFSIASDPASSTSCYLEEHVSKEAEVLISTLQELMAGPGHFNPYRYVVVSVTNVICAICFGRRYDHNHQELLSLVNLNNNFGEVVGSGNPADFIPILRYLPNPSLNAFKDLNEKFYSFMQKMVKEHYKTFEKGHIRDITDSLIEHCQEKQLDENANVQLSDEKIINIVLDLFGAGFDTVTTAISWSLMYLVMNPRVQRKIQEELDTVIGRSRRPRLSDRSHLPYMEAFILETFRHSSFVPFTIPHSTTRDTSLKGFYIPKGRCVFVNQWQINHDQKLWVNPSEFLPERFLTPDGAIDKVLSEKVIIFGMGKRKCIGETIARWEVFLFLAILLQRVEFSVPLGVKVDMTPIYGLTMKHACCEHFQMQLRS
Method in brief: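 Recombinant CYP1A1 with a fluorogenic substrate, cell-free, read 1 h after dosing; acetonitrile as negative control. Single-concentration screen at 10 uM in duplicate, then concentration-response up to 20 uM for chemicals meeting ~30% inhibition threshold.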

## CCc1nc(N)nc(N)c1-c1ccc(Cl)cc1
[1]
  outcome: inactive
[2]
  outcome: inactive
[3]
  outcome: inactive
[4]
  outcome: inactive
[5]
  outcome: inactive
[6]
  outcome: inactive

## O=C(O)CN(CC(=O)O)CC(=O)O
[1]
  outcome: inactive
[2]
  outcome: inactive
[3]
  outcome: inactive
[4]
  AC50: 29.1 µM (active)
[5]
  outcome: inactive
[7]
  outcome: inactive

## Cc1ccc(-c2cc(C(F)(F)F)nn2-c2ccc(S(N)(=O)=O)cc2)cc1
[1]
  AC50: 34.6 µM (active)
[3]
  AC50: 23.9 µM (active)
[4]
  AC50: 23 µM (active)
[5]
  AC50: 27.8 µM (active)

## CC(=O)O[C@]1(C(C)=O)CC[C@H]2[C@@H]3C=C(Cl)C4=CC(=O)[C@@H]5C[C@@H]5[C@]4(C)[C@H]3CC[C@@]21C
[1]
  outcome: inactive
[2]
  outcome: inactive
[3]
  outcome: inactive
[4]
  outcome: inactive
[5]
  AC50: 31.2 µM (active)

## C=CCc1ccc(OC)c(OC)c1
[1]
  outcome: inactive
[2]
  outcome: inactive
[3]
  outcome: inactive
[4]
  outcome: inactive
[5]
  outcome: inactive
[6]
  outcome: inactive

## CC(=O)[C@@]1(O)CC[C@H]2[C@@H]3CCC4=CC(=O)CC[C@]4(C)[C@H]3CC[C@@]21C
[1]
  outcome: inactive
[2]
  outcome: inactive
[3]
  outcome: inactive
[4]
  outcome: inactive
[5]
  outcome: inactive

## CCCCCCC(C=O)=Cc1ccccc1
[1]
  AC50: 31.5 µM (active)
[2]
  AC50: 31 µM (active)
[3]
  AC50: 29.8 µM (active)
[4]
  AC50: 34.9 µM (active)
[5]
  AC50: 35.3 µM (active)
[8]
  outcome: inactive

## CC(COCC(C)OC(=O)c1ccccc1)OC(=O)c1ccccc1 (stereo unspecified)
[1]
  outcome: inactive
[2]
  outcome: inactive
[3]
  outcome: inactive
[4]
  outcome: inactive
[5]
  outcome: inactive
[9]
  outcome: inactive
[7]
  AC50: 8.75 µM (active)

## CC(C)(O)c1ccc(CNC(=O)c2cccnc2Oc2ccc(F)cc2)cc1
[1]
  outcome: inactive
[2]
  outcome: inactive
[3]
  outcome: inactive
[4]
  outcome: inactive
[5]
  outcome: inactive
[10]
  outcome: inactive

## Nc1nc(Cl)nc2c1ncn2[C@H]1C[C@H](O)[C@@H](CO)O1
[1]
  outcome: inactive
[2]
  AC50: 0.642 µM (active)
[3]
  outcome: inactive
[4]
  AC50: 0.147 µM (active)
[5]
  AC50: 0.554 µM (active)
[8]
  outcome: inactive

## NC1CCCCC1
[1]
  outcome: inactive
[2]
  outcome: inactive
[3]
  outcome: inactive
[4]
  outcome: inactive
[5]
  outcome: inactive
[6]
  outcome: inactive
[9]
  outcome: inactive

## O=C1OC(c2ccc(O)cc2)(c2ccc(O)cc2)c2ccccc21
[1]
  AC50: 36.8 µM (active)
[2]
  outcome: inactive
[3]
  AC50: 20 µM (active)
[4]
  AC50: 29.3 µM (active)
[5]
  outcome: inactive
[6]
  outcome: inactive
[9]
  outcome: inactive

## C/C=C/C=C/C(=O)O
[1]
  outcome: inactive
[2]
  outcome: inactive
[3]
  outcome: inactive
[4]
  outcome: inactive
[5]
  outcome: inactive
[8]
  outcome: inactive

## COc1ccc(C(=O)Nc2nc3ccccc3c(NCc3ccccc3)c2C#N)cc1
[1]
  outcome: inactive
[2]
  outcome: inactive
[3]
  outcome: inactive
[4]
  AC50: 6.22 µM (active)
[5]
  outcome: inactive
[7]
  outcome: inactive

## Cc1cc(SC2=C(O)C[C@@](CCc3ccc(N)cc3)(C(C)C)OC2=O)c(C(C)(C)C)cc1CO
[1]
  outcome: inactive
[2]
  outcome: inactive
[3]
  outcome: inactive
[4]
  outcome: inactive
[5]
  outcome: inactive
[8]
  outcome: inactive

## CC(=O)OCC(COC(C)=O)OC(C)=O
[1]
  outcome: inactive
[2]
  outcome: inactive
[3]
  outcome: inactive
[4]
  outcome: inactive
[5]
  outcome: inactive
[10]
  outcome: inactive

## CSc1ccc(Oc2ccc(S(N)(=O)=O)cc2CN(C)C)cc1C
[1]
  outcome: inactive
[2]
  outcome: inactive
[3]
  outcome: inactive
[4]
  AC50: 23.3 µM (active)
[5]
  outcome: inactive

## CN(C)C(=O)NC1(c2ccccc2)CCN(CCC[C@]2(c3ccc(Cl)c(Cl)c3)CCCN(C(=O)c3ccccc3)C2)CC1
[1]
  outcome: inactive
[2]
  AC50: 7.62 µM (active)
[3]
  outcome: inactive
[4]
  AC50: 7.39 µM (active)
[5]
  outcome: inactive
[6]
  outcome: inactive

## S=c1[nH]c2ccccc2s1
[1]
  outcome: inactive
[2]
  outcome: inactive
[3]
  outcome: inactive
[4]
  outcome: inactive
[5]
  outcome: inactive
[6]
  AC50: 4.85 µM (active)
[9]
  AC50: 1.28 µM (active)
[7]
  outcome: inactive

## CC(=O)OC1CC(C)OC(C)O1 (stereo unspecified)
[1]
  outcome: inactive
[2]
  outcome: inactive
[3]
  outcome: inactive
[4]
  AC50: 13.5 µM (active)
[5]
  outcome: inactive
[10]
  outcome: inactive

## CC1(C)C(=O)NC(=O)N1CO
[1]
  outcome: inactive
[2]
  outcome: inactive
[3]
  outcome: inactive
[4]
  outcome: inactive
[5]
  outcome: inactive
[6]
  outcome: inactive

## CCCC[C@H]1CN(CC2CCOCC2)C(=O)OC12CCN(C1(C)CCN(C(=O)c3c(C)ncnc3C)CC1)CC2
[1]
  outcome: inactive
[2]
  outcome: inactive
[3]
  outcome: inactive
[4]
  outcome: inactive
[5]
  outcome: inactive
